Data taken from PubChem BioAssay AID1903 (Southern Research Specialized Biocontainment Screening …, 2009).
Out of some 310,000 compounds screened, about 1,200 (0.39%) were called active. No rule for the calls is given here. The list is a sample of the results. Entries with a potency or affinity are not part of this list.

Target: Large T antigen (Simian virus 40) (UniProt P03070)
Experiment: SV40 large T antigen inhibitors, biochemical (AID 1903)
Conditions: SV40 large T antigen ATPase/helicase inhibition assay; at 20 µM; active compounds read high

Large T antigen (Simian virus 40), sequence (P03070 whole entry, looked up): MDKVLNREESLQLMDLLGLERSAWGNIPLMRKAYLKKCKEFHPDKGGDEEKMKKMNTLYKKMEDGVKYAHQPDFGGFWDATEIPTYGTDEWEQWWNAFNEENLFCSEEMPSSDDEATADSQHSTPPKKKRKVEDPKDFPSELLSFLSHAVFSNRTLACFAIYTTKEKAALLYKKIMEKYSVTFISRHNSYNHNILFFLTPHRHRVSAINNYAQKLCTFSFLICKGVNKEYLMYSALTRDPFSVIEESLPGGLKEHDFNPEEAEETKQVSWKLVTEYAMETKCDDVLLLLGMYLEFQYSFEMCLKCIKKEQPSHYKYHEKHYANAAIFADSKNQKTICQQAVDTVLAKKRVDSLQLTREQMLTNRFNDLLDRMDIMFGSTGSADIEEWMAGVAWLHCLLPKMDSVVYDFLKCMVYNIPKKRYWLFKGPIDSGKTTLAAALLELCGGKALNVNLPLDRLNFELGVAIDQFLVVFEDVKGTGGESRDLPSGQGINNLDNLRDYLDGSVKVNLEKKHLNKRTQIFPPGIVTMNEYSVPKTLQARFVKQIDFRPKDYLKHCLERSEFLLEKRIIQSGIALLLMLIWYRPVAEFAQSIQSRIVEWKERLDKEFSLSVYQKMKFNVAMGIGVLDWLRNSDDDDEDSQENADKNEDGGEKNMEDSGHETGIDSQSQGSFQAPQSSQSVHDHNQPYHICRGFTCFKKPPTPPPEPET

inhibition, inactive:
CCC(C)n1c(SCC(=O)/C(C#N)=C(\C)N)nc2ccccc2c1=O (stereo not given) 7.34%, C/C(=C\c1ccccc1)C(=O)Nc1nc2ccc([N+](=O)[O-])cc2s1 8.41%, S=c1[nH]nc(-c2ccco2)n1/N=C/c1ccc(Cl)cc1 31%, Cc1cccc(/C=N/n2c(C)nnc2C)c1 10.3%, S=c1[nH]nc(-c2ccncc2)n1/N=C/c1cccc(Cl)c1 29.1%, CC(=C/c1ccccc1)/C=N/n1c(-c2ccncc2)n[nH]c1=S 19%, Clc1ccccc1CN1CCN(/N=C/C=C/c2ccco2)CC1 15.9%, CC(/C=N/n1c(-c2cccnc2)n[nH]c1=S)=C\c1ccco1 31.8%, S=c1[nH]nc(-c2n[nH]c3c2CCC3)n1/N=C/C=C/c1ccccc1 20.8%, Cc1ccc(/C=N/n2c(C)nnc2C)cc1 19.4%, COC(=O)c1cn(NC(=O)CC2CCCCC2)c(=O)c2ccccc12 1.58%, O=c1[nH]cnc2onc(-c3ccc(F)cc3)c12 34%, O=[N+]([O-])c1cccc2nc(-c3ccccc3)c(-c3ccccc3)nc12 1.39%, CCCCOc1ccc(C(=O)NCc2ccccn2)cc1 -4.84%, COc1ccc(C(=O)NC(=S)NC(C)c2ccccc2)cc1 (stereo not given) 5.22%, Cc1ccc(C)c(N2CCN(CCCNC(=O)CCn3c(=O)c4cccn4c4cccnc43)CC2)c1 15.1%, Cc1cc(C(C)(C)C)ccc1OCC(=O)N/N=C\c1c(C)n(C)n(-c2ccccc2)c1=O -3.36%, COc1ccc(CN2CCC(n3nccc3NC(=O)CCOc3ccccc3)CC2)cc1C 5.92%, O=C(NCc1ccco1)c1csc2c1CCCCC2 1.56%, Cc1cc(C)cc(CSCC(=O)N/N=C/c2ccc(OCC(=O)NCc3ccco3)cc2)c1 10.9%, CC(/C=N/n1c(-c2ccco2)n[nH]c1=S)=C\c1ccco1 28.2%, Cc1ccsc1/C=N/n1c(-c2ccncc2)n[nH]c1=S 25.6%, CC(/C=N/n1c(-c2ccc(Cl)cc2)n[nH]c1=S)=C\c1ccco1 22.6%, Cc1ccsc1/C=N/n1c(-c2ccccc2)n[nH]c1=S 18.6%, CC(/C=N/n1c(-c2ccccc2)n[nH]c1=S)=C\c1ccco1 33.1%, CC(/C=N/n1c(-c2ccc(C)cc2)n[nH]c1=S)=C\c1ccco1 19.5%, CCOc1ccccc1NC(=S)NCCc1ccc(F)cc1 2.66%, O=C(CS(=O)(=O)c1ccc(F)cc1)Nc1nnc(-c2cccs2)o1 28.3%, COc1ccc(OC(=O)COc2ccc(Cl)cc2)cc1 21.7%, Cc1cccc(NC(=S)N2CCN(c3ccccn3)CC2)c1 7.16%, COC(=O)C1=NNC2(C)C(=O)N(c3ccc(C)cc3)C(=O)C12 (stereo not given) 1.54%, Cc1cc(C(C)C)n2c(nc3ccccc32)c1C#N 3.46%, CCc1c(C)c(C#N)c2nc3ccccc3n2c1Cl -5.75%, CCc1ccc(N(C(=O)CNC(=O)c2ccco2)C(C(=O)NC2CCCC2)c2cccnc2)cc1 (stereo not given) 12.2%, COc1ccc(/C=C2/SC(=S)N(CCCC(=O)Nc3ccc(O)cc3)C2=O)cc1 5.12%, COc1ccc(/C=C2\C(=O)ON=C2c2ccccc2)cc1 72.8%, O=C1ON=C(c2ccccc2)/C1=C/c1ccc(O)cc1 48%, O=C1ON=C(c2ccccc2)/C1=C/c1ccco1 36.5%, O=C1ON=C(c2ccccc2)/C1=C/c1ccccc1 48.5%, COc1cc(/C=C2\C(=O)ON=C2c2ccccc2)cc(Cl)c1O 32.2%, O=C1ON=C(c2ccccc2)/C1=C/c1cccnc1 1.23%, O=C1ON=C(c2ccc(Cl)cc2)/C1=C/c1ccc(O)cc1 34.8%, COc1cc(/C=C2\C(=O)ON=C2c2ccccc2)cc(OC)c1OC 9.78%, CCc1ccc(C(=O)OCC(=O)NCCNC(=O)COC(=O)c2ccc(CC)cc2)cc1 4.49%, CCC(C)[C@H](N)c1cn([C@@H](Cc2ccc(O)cc2)C(=O)N2CCNCC2)nn1 (stereo not given in full) 3.28%, NC(=O)C1CCN(C(=O)Cc2ccc([N+](=O)[O-])cc2)CC1 21.5%, O=C(Nc1cc(F)ccc1F)C1CCN(S(=O)(=O)c2cccc3nonc23)CC1 9.1%, CCCS(=O)(=O)c1c(S(=O)(=O)CCC)c2ccc(C(N)=O)cn2c1C(=O)c1ccc(F)cc1 24%, COCC(C)NC(C(=O)Nc1ccc(Cl)c([N+](=O)[O-])c1)c1ccccc1 (stereo not given) 0.39%, CC1(C)CC(C(=O)NCCC(c2ccccc2)c2ccco2)CCO1 (stereo not given) 3.84%, CC(=O)Nc1nonc1-c1nc2ccccc2n1CCC(C)C -3.72%, CCCCOc1cccc(C(=O)N(Cc2ccccc2)C2CCS(=O)(=O)C2)c1 (stereo not given) -0.72%, CC1CCN(C(=O)N[C@@H](Cc2ccccc2)C(=O)O)CC1 0.13%, O=C1C2C3CCC(O3)C2C(=O)N1c1cccc(O)c1 (stereo not given) -1.61%, COc1cccc(C(=O)Nc2nnc(-c3ccccc3)s2)c1OC 13.1%, O=C(Nc1ccncc1)C1CC(=O)N(c2ccc(F)cc2)C1 (stereo not given) 12.3%, COC(=O)C1=C(C(=O)OC)[C@@H]2N(C)c3ccc(OC)cc3[C@@]23C[C@@H](C(=O)OC)N(C(=O)c2ccco2)C3=N1 27.8%, COc1ccc(/C=C2/C(=O)ON=C2c2ccccc2)cc1OC 12.2%, COc1ccc(/C=C2\C(=O)ON=C2c2ccccc2)cc1OC 53.9%, Cc1ccc(C)c(NC(=S)NC(NC(=O)Cc2ccccc2)C(Cl)(Cl)Cl)c1 (stereo not given) 5.58%, CCOc1ccc(CCNC(=O)C2CCN(c3nnc(-n4cccc4)s3)CC2)cc1 7.09%, CC1CCCCN1CCCNC(=O)C1CCN(c2nnc(-n3cccc3)s2)CC1 (stereo not given) 6.84%, CCC1CCCCN1CCCNC(=O)C1CCN(c2nnc(-n3cccc3)s2)CC1 (stereo not given) 8.7%, Cc1ccc(C)n1-c1nnc(N2CCC(C(=O)NCCCN3CC(C)CC(C)C3)CC2)s1 (stereo not given) -2.68%, CCN1CCN(CCCNC(=O)C2CCN(c3nnc(-n4cccc4)s3)CC2)CC1 12.4%, CC1CC(C)CN(CCCNC(=O)C2CCN(c3nnc(-n4cccc4)s3)CC2)C1 (stereo not given) 7.41%, O=C(NC1CC(=O)N(c2ccc3c(c2)OCCO3)C1)N1CCCCC1 (stereo not given) 11.8%, CCN(CC)S(=O)(=O)c1ccc(S(=O)(=O)N2CCN(CCC#N)CC2)cc1 2.53%, CCCc1nc2ccc(NC(C)=O)cc2c(=O)n1Cc1ccccc1Cl 19.8%, CC1CCCCC1NC(=O)/C(C#N)=C/c1ccc(F)c(F)c1 (stereo not given) -0.71%, CC(=O)N1N=C(c2ccc(NS(C)(=O)=O)cc2)CC1c1ccc2nccnc2c1 (stereo not given) 8.1%, O=C(O)C1CC=CCC1C(=O)NC1CCCCC1 (stereo not given) 20.5%, Cn1cnc([N+](=O)[O-])c1Sc1nnc(-c2cccnc2)n1C 7.52%, CCn1ncc([N+](=O)[O-])c1C(=O)n1nc(C)cc1C 18.1%, Cc1onc(-c2ccccc2Cl)c1C(=O)OCC(=O)Nc1cccc(S(=O)(=O)N2CCOCC2)c1 4.68%, O=C(CC(=O)N/N=C/c1ccc(F)cc1)N/N=C/c1ccc(F)cc1 10.6%, COc1ccc(/C=N/NC(=O)CC(=O)N/N=C/c2ccc(OC)cc2)cc1 -38%, C/C(=N\NC(=O)c1csc2ccccc12)c1ccc(O)cc1 26.5%, CN(C)c1ccc(/C=N/NC(=O)C[n+]2ccccc2)cc1 17.6%, O=C(C[n+]1ccccc1)N/N=C/c1ccc(F)cc1 8.34%, COc1ccc(/C=N/NC(=O)CCn2cnc3ccccc32)cc1 2.3%, O=C(N/N=C/c1cccc(O)c1)c1csc2ccccc12 9.57%, O=C(CCn1cnc2ccccc21)N/N=C/c1ccccc1O 14.7%, CC(C)Cn1cc(C(=O)N2CCN(c3ccccn3)CC2)c2c3ccccc3n(C)c2c1=O 1.5%, COc1nc(NC(=O)c2ccc(F)cc2)nc(OC)c1-c1ccccc1 6.25%, COc1ccc(-c2csc(NC(=O)CN3C(=O)NC4(CCCC4)C3=O)n2)cc1OC 23.8%, CCCOc1ccc(-c2nc(C#N)c(NCC3CCCO3)o2)cc1 (stereo not given) 3.05%, O=C(CSc1nc2ccccc2s1)NCCCN1CCOCC1 -10.3%, COc1ccc(CCC(=O)NC2=NCCS2)cc1OC 13.6%, O=C(Nc1ccc2c(c1)OCCO2)c1ccco1 30.4%, CCOC(=O)CSc1nc2sc3c(c2c(=O)n1C1CCCCC1)CCN(C)C3 24.2%, CCC(NC(=O)c1cc(COc2ccc(Cl)cc2OC)on1)c1ccncc1 (stereo not given) 7.95%, CCn1c(CC(=O)Nc2ccc(C)c(Cl)c2)nnc1SCc1ccc(Cl)c(Cl)c1 2.82%, CC(C)C1Nc2c(O)cc(Cl)c([N+](=O)[O-])c2C2C=CCC21 (stereo not given) 21.4%, O=[N+]([O-])c1ccc(Cl)c2c1C1C=CCC1C(c1ccccn1)N2 (stereo not given) 21.7%
